Measurements: PubChem BioAssay AID743185 (Broad Institute, 2013)
Calls of active or inactive are those of the source.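 Rule for the calls: active = ATP loss in HepG2 cells with fitted half-maximal concentration at most twice the top tested dose; inconclusive = flat curve showing moderate loss, or a poor fit; inactive = opposite effect, flat near zero, or weaker potency.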

Test: HepG2 cell cytotoxicity, dose response, cytotoxicity control, luminescence, dry powder, set 5 (AID 743185)

## O=C(N/N=C/c1c[nH]c2ccccc12)c1cccs1
  outcome: inactive

## CSc1ccc(/C=N/NC(=O)c2ccc3nc[nH]c3c2)cc1
  outcome: inactive
